Data as given in PubChem BioAssay (Tox21).
Inconclusive results are not listed. Where a call stands in place of a potency, no number is given. Calls of active or inactive are those of the source. The call rests on the fitted dose curve.

Experiment: p53 small molecule agonists, cell-based qHTS assay with human liver microsomes (AID 1963577);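 further: p53 response element beta-lactamase reporter cells with liver microsomes plus NADPH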
Settings: HCT-116 p53RE-bla with human liver microsomes, ratio, 16 h; series mostly up to 66 µM
From the text: National Center for Advancing Translational Sciences [NCATS]
Division of Preclinical Innovation [DPI]
U.S. Environmental Protection Agency [EPA]
National Institutes of Environmental Health Sciences [NIEHS]
National Toxicology Program [NTP]
U.S. Food and Drug Administration [FDA]
p53, a tumor suppressor protein, is activated following cellular insult, including DNA damage and other cellular stresses. The activation of p53 regulates cell fate by inducing DNA repair, cell cycle arrest, apoptosis, or cellular senescence. The activation of p53, therefore, is a good indicator of DNA damage and other cellular stresses. […] The activation of the reporter gene under culture conditions can be detected by fluorescence intensity.
Tox21 Assay Protocol Summary:
The p53RE-bla cells were dispensed at 4,000cells/3ul/well in 1536-well black-clear bottom plates. After the assay plates were incubated at 37 C, 5% CO2 incubator for 5 hours, 23 nL of compounds dissolved in DMSO, positive controls or DMSO only was transferred to the assay plate. Following compound addition, 3 uL of human liver microsomes (XenoTech, Kansas City, KS) at final concentration of 0.5 mg/mL and 1uL of Beta-Nicotinamide adenine dinucleotide 2-phosphate (NADPH) at final concentration of 0.5 mg/mL were transferred to the assay plate. The plates were incubated at 37 C for 16 hours. 1 uL of LiveBLAzer detection mixture was added to each well and the plates were incubated at room temperature in the dark for 2 h.
With `COC(C)CCO` (stereo not given) the Potency was “inactive”. With `Cc1ccc(C(C)(C)C)c(O)c1` the Potency was “inactive”. For `CCCC(=O)OC[C@@H](OC(=O)CCC)[C@@H](OC(=O)CCC)[C@H](Cn1c2nc(=O)[nH]c(=O)c-2nc2cc(C)c(C)cc21)OC(=O)CCC`, the Potency was “inactive”. In the case of `CCCCOC(=O)CC#N`, the Potency is reported as “inactive”. For `O=[N+]([O-])c1cccc(C(F)(F)F)c1`, the Potency was “inactive”. With `O=C(C(=O)c1ccc(Br)cc1)c1ccc(Br)cc1` the activation was -9.98% [at 13.5 µM] (inactive). For `O=[N+]([O-])C1(Br)COCOC1`, the Potency was “inactive”. For `COCCOC(=O)CC#N`, the Potency was “inactive”. In the case of `Nc1ccc2cc3ccc(N)cc3nc2c1`, the Potency is reported as “inactive”. With `C#CCN(C)CCCOc1ccc(Cl)cc1Cl` the Potency was “inactive”. For `Oc1ccccc1-c1nnco1`, the Potency was “inactive”. In the case of `C=C(C)[C@@H]1CC=C(C)CC1`, the Potency is reported as “inactive”. For `CC(C)CCCC(C)CC=O` (stereo not given), the Potency was “inactive”. For `O=C(O)Cc1ccc(Cl)cc1Cl`, the Potency was “inactive”. In the case of `CC(C)c1ccc2c(c1)CC[C@H]1[C@](C)(CN)CCC[C@]21C`, the Potency is reported as “inactive”. For `C=CC(=O)OCCCCCCOC(=O)C=C`, the Potency was “inactive”. In the case of `CC(C)C1=CC2=CC[C@@H]3[C@](C)(CCC[C@@]3(C)C(=O)O)[C@H]2CC1`, the Potency is reported as “inactive”. In the case of `COc1cc2ncnc(Nc3cccc(Cl)c3)c2cc1OC`, the activation is reported as -11.3% [at 13.5 µM] (inactive). For `CC1=CC(=C(c2ccc(N)cc2)c2ccc(N)cc2)C=CC1=N`, the activation was -13.4% [at 5.99 µM] (inactive). In the case of `O=P(O)(O)OP(=O)(O)O`, the Potency is reported as “inactive”. In the case of `O=C(NOCC1CC1)c1ccc(F)c(F)c1Nc1ccc(I)cc1Cl`, the Potency is reported as “inactive”. In the case of `Clc1ccc(Cn2c(CN3CCCC3)nc3ccccc32)cc1`, the Potency is reported as “inactive”. With `Oc1c(I)cc(Cl)c2cccnc12` the Potency was “inactive”. In the case of `CCc1c(C(=O)NN2CCCCC2)nn(-c2ccc(Cl)cc2Cl)c1-c1ccc(Br)cc1`, the Potency is reported as “inactive”. With `c1ccc(C[n+]2cccc3ccccc32)cc1` the Potency was “inactive”. In the case of `O=C(Nc1ccc(Cl)c(Cl)c1)c1cc(Cl)cc(Cl)c1O`, the Potency is reported as “inactive”. In the case of `CCc1cc2cc(OC)c(OC)cc2c(Cc2ccccc2)n1`, the Potency is reported as “inactive”. For `Oc1ccc(C2(c3ccc(O)cc3)CC3CC2C2CCCC32)cc1` (stereo not given), the Potency was “inactive”. In the case of `CCCCCOc1ccccc1/C(=C\SC)n1ccnc1`, the Potency is reported as “inactive”. In the case of `O=C(CCCCCCC(=O)Nc1ccccc1)NO`, the Potency is reported as “inactive”. In the case of `c1cc(OCC2CO2)cc(OCC2CO2)c1` (stereo not given), the Potency is reported as “inactive”. In the case of `COC(=O)CC(C)CCC=C(C)C` (stereo not given), the Potency is reported as “inactive”. For `CCCC(C)C(=O)O` (stereo not given), the Potency was “inactive”. For `O=S(c1cc(Cl)cc(Cl)c1O)c1cc(Cl)cc(Cl)c1O`, the Potency was “inactive”. In the case of `CC(C)COC(=O)c1ccc(O)cc1`, the Potency is reported as “inactive”. In the case of `Nc1ccc(N=Nc2ccccc2)c(N)c1`, the Potency is reported as “inactive”. For `C[C@@]12CCC[C@H]1[C@@H]1CC[C@H]3C[C@@H](O)CC[C@]3(C)[C@H]1CC2`, the Potency was “inactive”. For `CCOc1ccc(N=Nc2ccc(/C=C/c3ccc(N=Nc4ccc(OCC)cc4)cc3S(=O)(=O)O)c(S(=O)(=O)O)c2)cc1`, the Potency was “inactive”. For `CC(=O)Nc1cccc(N)c1`, the Potency was “inactive”. With `Cn1c(N)nc2nc[nH]c2c1=O` the Potency was “inactive”.
